This is a sample that favours compounds with a hit; in the whole collection about 3.3% have one here.
Calb FLC: C. albicans growth modulation with fluconazole. C. albicans CaCi-2 (fluconazole-resistant clinical isolate) + fluconazole, Alamar Blue growth, 48 h. growth inhibition, % (no concentration beside the values). actives 0.57% (n = 300,000). AID 1979;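 active = growth inhibition above about 58% in most replicates, limit read from the data, passing the limit was not always enough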;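 also: all wells also contain fluconazole at 8 µg/ml as a sub-toxic cotreatment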
PHOSPHO1 block: PHOSPHO1 (human) inhibition | actives 1.1% (n = 290,000) | inhibition, % at 13.3 µM | Q8TCT1 | recombinant PHOSPHO1, absorbance phosphatase assay | AID 1565; in the data active = inhibition above about 60%
Target sequence (Q8TCT1 whole entry, looked up): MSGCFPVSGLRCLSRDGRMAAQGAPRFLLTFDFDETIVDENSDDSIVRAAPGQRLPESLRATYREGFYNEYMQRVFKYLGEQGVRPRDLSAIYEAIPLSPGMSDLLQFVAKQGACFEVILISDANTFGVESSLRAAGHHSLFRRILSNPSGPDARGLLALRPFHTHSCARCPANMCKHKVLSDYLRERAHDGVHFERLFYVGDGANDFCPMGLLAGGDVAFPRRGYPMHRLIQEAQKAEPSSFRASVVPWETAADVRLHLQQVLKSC
Efflux pump mplx: inhibitors of Candida antifungal efflux pumps expressed in yeast; S. cerevisiae Candida pump triplex, Nile Red efflux; inhibition, % at 10 µM; actives 0.44% (n = 330,000); AID 485275;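 active = plate passing quality check with inhibition over a set limit, or well fluorescence over plate mean plus 4 SD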;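 also: Nile Red retained in pooled yeast measured as flow cytometry median fluorescence; higher means more Nile Red kept so more efflux inhibition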
H9c2 protect: modulators protecting cardiomyocytes from myocardial damage; H9c2 cardiomyocytes, H2O2 injury protection, ATPLite, 2 h; protection from H2O2 cell death, % at 20 µM; actives 0.63% (n = 360,000); AID 588492;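 active = compounds giving at least 50% protection of heart cells from peroxide-induced death in the single-dose screen, raw or plate-pattern-corrected value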
KCC2 mod: modulators of human KCC2 chloride dependent transport | Q9H2X9 | KCC2 cells, thallium flux FluoZin-2 fluorescence | B-score of Tl+ flux slope (higher = more flux/activation; lower = inhibition) at 10 µM | actives 2.2% (n = 190,000) | AID 1456;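 active = thallium flux slope and its plate-corrected score both differing from the plate sample mean at a set confidence after two filtering rounds, in either direction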;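 also: slope of fluorescence scaled to starting intensity during 10 to 20 s after thallium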
Hits are given with their value; – = inactive; · = not tested or not shown.

SMILES	Calb FLC	PHOSPHO1 block	Efflux pump mplx	H9c2 protect	KCC2 mod
Cc1cc(-c2n[nH]c(=S)n2CC(C)C)cs1	–	–	–	–	–
CC(=O)c1c(N)[nH]c(-c2ccccc2)nc1=S	–	–	–	–	·
COc1ccc(/C=N/NC(N)=S)cc1OC(=O)c1ccccc1	–	–	–	–	–
CC1=C(C(N)=O)C(c2ccc(C)o2)C(C(N)=O)=C(C)N1	71	–	–	–	–
CC1CC(C)CN(CC(=O)NCCc2ccc(S(N)(=O)=O)cc2)C1 (centres undefined)	–	–	–	–	–
CCN(CC)CCn1c(NC(=O)c2ccc(Cl)cc2)nc2ccccc21	–	–	–	62.5	–
CCOC(=O)C(C(=O)Nc1ccccn1)C1CCCCC1 (centres undefined)	–	70	–	–	–
Cn1cccc1/C=N/n1c(-c2ccc(Cl)cc2)n[nH]c1=S	–	66	–	–	·
COc1cc(C(=O)Nc2cccc(-c3nnc(-c4ccco4)o3)c2)ccc1OC(C)=O	–	–	–	79	–
COc1ccc(S(=O)(=O)N2CCOCC2)cc1C(=O)Nc1ccc(N2CCCCCC2)cc1	·	·	·	–	·
O=C(OCC(=O)N1CCc2ccccc2C1)c1cccs1	–	65.3	–	–	–
O=C(Cc1cccs1)NNC(=O)C12CC3CC(CC(C3)C1)C2	–	61.2	–	–	–
S=C1NC2(CCCC2)N=C1c1ccccc1	–	–	–	–	–
COc1ccc(Cl)cc1C(=O)NNC(=O)COC(=O)CCN=C1NS(=O)(=O)c2ccccc21	–	·	–	–	·
Cc1nc(Nc2nc(CSc3nc4ccccc4[nH]3)cc(=O)[nH]2)nc2ccccc12	–	–	–	–	–
C=CCNC(=S)N/N=C(\C)c1ccc(OC)cc1	–	–	–	–	–
COc1ccc(C(C(=O)NC2CCCCC2)N(Cc2cccs2)C(=O)Cc2c[nH]c3ccccc23)cc1OC (centres undefined)	–	–	–	52	–
O=C1CC2(CCN(C(=O)C3CC(=O)N(c4ccccc4)C3)CC2)Oc2ccccc21 (centres undefined)	–	·	–	–	·
CCOC(=O)/C(=N\Nc1cccc(C(F)(F)F)c1)N1CCOCC1	114.3	–	–	–	–
CC1CC(C)(C)OC(C[N+]2(C)CCCCC2)O1 (centres undefined)	–	–	–	–	–
COc1cc(C(=O)NCCC(=O)NC2CCC(C)CC2)cc(OC)c1OC (centres undefined)	–	–	–	–	·
CCOC(=O)Cc1cc(=O)n2[nH]c(C)c(-c3ccccc3)c2n1	–	–	–	–	–
Cc1ccc(CSc2nnc(-c3ccccc3N)c(=O)[nH]2)cc1	–	102.0	–	–	–
CNC(CC(=O)c1ccc([N+](=O)[O-])cc1)C(Cl)(Cl)Cl (centres undefined)	·	–	9.4	–	–
Cc1cccc(N2CCN(C(=O)CCNS(=O)(=O)c3ccc4c(c3)oc(=O)n4C)CC2)c1C	–	63	–	–	·
SMILES	Calb FLC	PHOSPHO1 block	Efflux pump mplx	H9c2 protect	KCC2 mod
CCN(CC(=O)Nc1c(F)cccc1F)C(=O)c1nn(C)c(=O)c2ccccc12	·	·	–	–	·
CCN(c1ccccc1)S(=O)(=O)c1ccc(C(=O)NC2CCN(Cc3ccccc3)CC2)cc1	·	·	–	–	·
COCCN(C(=O)CSc1nnc(-c2ccccc2F)n1C)c1c(N)n(Cc2ccccc2)c(=O)[nH]c1=O	–	–	–	–	–
CC1CSc2nc3sc4c(c3c(=O)n21)CCCC4 (centres undefined)	–	67	–	–	–
Cc1ccc(C)n1-c1ccccc1N1CCCCC1	–	63	–	–	–
COc1ccc(N2CCN(C(=O)c3cc(C)oc3C)CC2)cc1	–	–	–	–	·
Oc1c(CN2CCc3ccccc3C2)cc(Cl)c2cccnc12	83	–	–	–	–
O=C1c2cccc3cccc(c23)C(=O)N1Cc1cccnc1	–	–	–	–	–
CCOc1ccc(S(=O)(=O)Nc2ccccc2C(=O)NCc2ccco2)cc1	–	–	–	–	–
COc1ccc(C(=O)NC(=S)N2CC(C)OC(C)C2)cc1 (centres undefined)	–	–	–	–	–
CCN(CC)C(=O)Cn1c(=O)n(-c2ccccc2)c(=O)c2c3c(sc21)CCC3	113	–	–	–	–
O=C(Oc1c(CN2CCOCC2)cc(Cl)c2cccnc12)c1ccccc1	118	–	–	–	–
Cc1nc2ccc(C(=O)NCCCN3CCCC3=O)cn2c1N(C)C(=O)CCc1ccccc1	·	·	·	–	·
O=C(Cc1ccccc1)NNS(=O)(=O)c1ccc(F)cc1	–	–	–	–	–
Cn1c(CNC(=O)CCNC(=O)c2cccc(Br)c2)cc(=O)n(C)c1=O	–	–	–	–	·
CCCCOC(=O)c1ccc(NC(=S)NC(=O)c2c(Cl)cnn2C)cc1	–	–	–	–	28
CCOc1ccc(CNC(=O)c2cc3oc4ccccc4c3n2C)cc1	–	–	–	–	–
NC(=O)c1c(N)sc2c1CCCCC2	–	97	–	–	–
Cc1ccc(CN2CC(N3CCCC3)CS2(=O)=O)cc1 (centres undefined)	·	·	·	–	·
CCCn1c(NC(=O)c2ccccc2)nc2ccccc21	–	–	–	51.5	9.93
O=C(Nc1nc2ccccc2n1Cc1ccccc1)c1ccco1	·	–	–	58.0	·
COc1ccccc1N1CCN(C(=O)c2ccc(-c3nc4ccccc4s3)o2)CC1	·	·	–	–	·
O=C(Cc1n[nH]c(=O)c2ccccc12)NCc1ccc(Cl)cc1	–	–	–	67.1	–
COc1cc2oc3cc(C#Cc4ccc(N)cc4)ccc3c(=O)c2cc1OC	–	·	–	72	·
COc1ccc(OC)c(/C=C2\S/C(=N/NC(=O)c3ccc4ccccc4c3)NC2=O)c1	–	–	–	58.3	–
SMILES	Calb FLC	PHOSPHO1 block	Efflux pump mplx	H9c2 protect	KCC2 mod
COc1ccc2nc(/N=C/c3c(C)[nH]n(-c4ccc(C)cc4C)c3=O)sc2c1	–	–	–	–	62
CCC1CCCCN1C(=S)NC(=O)c1ccc([N+](=O)[O-])cc1 (centres undefined)	–	–	–	–	46
COc1cc(CN2CCCC(CO)(Cc3cccc(Cl)c3)C2)cc2c1OCO2 (centres undefined)	–	–	–	–	·
CCN(Cc1nc2ccccc2c(=O)[nH]1)Cc1nc2cc(OC)c(OC)cc2c(=O)[nH]1	–	–	–	–	–
COc1ccc(S(=O)(=O)N(Cc2ccccc2)Cc2nc3ccccc3c(=O)[nH]2)cc1	–	–	–	–	–
CC(C)(C)c1ccc(-c2nnc(SCC(=O)O)n2N)cc1	–	75.1	–	–	–
Cc1ccc(NC(=O)CCCc2nc3ccccc3c(=O)[nH]2)c(Cl)c1	·	·	–	63	·
c1ccc(COc2ccccc2CNC23CC4CC(CC(C4)C2)C3)cc1	95	–	–	–	–
O=C(CSc1nc2ccccc2o1)NCC(=O)c1ccccc1	–	–	–	–	–
Cc1ccnc(NC(=O)c2ccc(S(=O)(=O)c3ccccc3)cc2)c1	–	61	–	–	–
CC(=O)c1ccc(NC(=O)CSc2nccn2CCc2ccccc2)cc1	–	–	–	–	·
COc1ccc(-c2[nH]ncc2CN2CCN(c3ccccn3)CC2)c(OC)c1	–	60	–	–	–
